{
  "source": "PubChem BioAssay (EPA / NIEHS)",
  "note": "The source made the active and inactive calls. The calls were made as follows: active = hit-call score of the fitted dose curve at least 0.9, where 1 is the maximum; inactive = score below 0.9.",
  "data": [
    {"read-out": "Collagen I, COL1A1 (gene 1277)", "assay": "BSK_MyoF_CollagenI: BioMAP Diversity Plus: MyoF Assay for Collagen I Biomarker Activity (AID 2284238)", "conditions": "primary human lung fibroblasts", "description": "BSK_MyoF is a cell-based, multiplexed-readout assay that uses lung fibroblasts, […], with measurements taken at 24 hours after chemical dosing in a microplate: 96-well plate.BSK_MyoF_CollagenI is an assay component measured in the BSK_MyoF assay. It measures Collagen I antibody related to regulation of gene expression using ELISA technology.Data from the assay component BSK_MyoF_CollagenI was analyzed at the endpoint, BSK_MyoF_CollagenI, in the positive analysis fitting direction relative to DMSO as the negative control and baseline of activity. Using a type of binding reporter, gain or loss-of-signal activity can be used to understand protein changes. To generalize the intended target to other relatable targets, this assay endpoint is annotated to the 'cell adhesion molecules' intended target family, where the subfamily is 'collagen'.\nThe levels of cell surface (or secreted, indicated by the prefix \"s\") biomarker endpoints were measured by ELISA. Overt cytotoxicity to cells in confluent adherent cultures (all systems other than the BT system) was assessed by measuring total protein levels using sulforhodamine B (SRB) staining in parallel cultures at the time of biomarker measurements, indicated as SRB endpoints. For proliferation assays for adherent cell types, individual cell types are cultured at sub-confluence and relative cell numbers quantified by SRB staining at time points optimized for each system (48 h: 3C and CASM3C systems; 72 h: BT and HDF3CGF systems; 96 h: SAg system). SRB was performed by staining cells with 0.1% SRB after fixation with 10% TCA and reading wells at 560 nm.Viability and proliferation of PBMC (T cells) was quantified by Alamar Blue reduction for the SAg and BT systems. For PBMC viability (referred to as PBMC Cytotoxicity within the assay endpoint names), cells were plated (75,000/well in a 96-well plate) and then chemical samples added for 1 h before addition of activators, SEB and TSST-1 (20 ng/mL final concentration each). Cells were incubated for 90 h. Then, Alamar Blue (20 uL/well) (Invitrogen, Cat DAL1100) was added for 6 h, and the plates were read with a fluorescence microplate reader at 546/580 nm (excitation/emission). For PBMC proliferation, cells were plated and activated as above but incubated for only 16 h prior to addition of Alamar Blue. Plates were read after 6 h.", "values": [
      {"smiles": "CCCCC(CC)COC(=O)c1ccccc1O", "note": "(configuration not stated)", "AC50": "14.5 µM (active)"},
      {"smiles": "CC(C)C(=O)C(C)C", "outcome": "inactive"},
      {"smiles": "c1ccc2c(c1)ccc1cc3c(ccc4ccccc43)cc12", "outcome": "inactive"},
      {"smiles": "CC(C)(c1cc(Br)c(OCCO)c(Br)c1)c1cc(Br)c(OCCO)c(Br)c1", "AC50": "6.65 µM (active)"},
      {"smiles": "S=C(NC1CCCCC1)NC1CCCCC1", "outcome": "inactive"},
      {"smiles": "CC1OC1C1CCC2(C)OC2C1", "note": "(configuration not stated)", "outcome": "inactive"},
      {"smiles": "C=CC(=O)OCC(Br)CBr", "note": "(configuration not stated)", "AC50": "20 µM (active)"},
      {"smiles": "c1ccc2c(c1)ccc1ncccc12", "outcome": "inactive"},
      {"smiles": "O=Nc1ccc(O)cc1", "outcome": "inactive"},
      {"smiles": "COCc1c(C(C)C)nc(C(C)C)c(/C=C/[C@@H](O)C[C@@H](O)CC(=O)O)c1-c1ccc(F)cc1", "AC50": "9.2 µM (active)"},
      {"smiles": "CCCCCCCCc1ccc(Nc2ccc(CCCCCCCC)cc2)cc1", "outcome": "inactive"},
      {"smiles": "CCCCCCCCCCCCCCCC[N+](C)(C)CC", "AC50": "0.64 µM (active)"},
      {"smiles": "C=CC=CC=CCCCCC", "outcome": "inactive"},
      {"smiles": "C=CCOCC(O)CCl", "note": "(configuration not stated)", "outcome": "inactive"},
      {"smiles": "COc1ccc2nc(N)sc2c1", "outcome": "inactive"},
      {"smiles": "N#[N+]c1ccc2c(S(=O)(=O)[O-])cccc2c1O", "outcome": "inactive"},
      {"smiles": "CCCCC/C=C\\C/C=C\\CCCCCCCC(=O)OC", "AC50": "27.1 µM (active)"},
      {"smiles": "C=CCOc1c(Br)cc(Br)cc1Br", "AC50": "20 µM (active)"},
      {"smiles": "O=C(Cl)c1cc(C(=O)Cl)cc(C(=O)Cl)c1", "AC50": "30.7 µM (active)"},
      {"smiles": "CCCCNc1ccc(NCCCC)c2c1C(=O)c1ccccc1C2=O", "outcome": "inactive"},
      {"smiles": "c1ccc(-c2ccccn2)nc1", "outcome": "inactive"},
      {"smiles": "CCO[Si](CCCN=C=O)(OCC)OCC", "outcome": "inactive"},
      {"smiles": "O=C(Nc1ccccc1SSc1ccccc1NC(=O)c1ccccc1)c1ccccc1", "outcome": "inactive"},
      {"smiles": "C#CC1(O)CC[C@H]2[C@@H]3CCC4=CCCC[C@@H]4[C@H]3CC[C@@]21C", "note": "(some centres not stated)", "AC50": "22.4 µM (active)"},
      {"smiles": "O=c1c2ccccc2oc2ccccc12", "outcome": "inactive"},
      {"smiles": "CCOc1nc(F)cc2nc(S(=O)(=O)Nc3c(Cl)cccc3C(=O)OC)nn12", "outcome": "inactive"},
      {"smiles": "C/C=C\\C/C=C/CCCCCCCCOC(C)=O", "outcome": "inactive"}
    ]}
  ]
}
